# Measurements from PubChem BioAssay AID504333 (National Center for Advancing Translational Sciences (NCATS), 2011).
# Among all 360,000 compounds or so, about 16,000 (4.4%) were called active. Roughly 9% stayed inconclusive and do not appear here. The list comes from a sample in which actives are over-represented; it also holds similar structures and randomly drawn compounds. A number with no mark means an inactive call. Calls follow the shape of the dose curve; as a rule, active = well fitted inhibition curve with a large enough effect; inconclusive = small, poorly fitted or top-dose-only effect; inactive = no such curve, though single readings can be large or run the other way.
# Molecular target: Bromodomain adjacent to zinc finger domain protein 2B (Homo sapiens) (UniProt Q9UIF8)
# Sequence (Q9UIF8 whole entry, looked up, the tested form may be a part): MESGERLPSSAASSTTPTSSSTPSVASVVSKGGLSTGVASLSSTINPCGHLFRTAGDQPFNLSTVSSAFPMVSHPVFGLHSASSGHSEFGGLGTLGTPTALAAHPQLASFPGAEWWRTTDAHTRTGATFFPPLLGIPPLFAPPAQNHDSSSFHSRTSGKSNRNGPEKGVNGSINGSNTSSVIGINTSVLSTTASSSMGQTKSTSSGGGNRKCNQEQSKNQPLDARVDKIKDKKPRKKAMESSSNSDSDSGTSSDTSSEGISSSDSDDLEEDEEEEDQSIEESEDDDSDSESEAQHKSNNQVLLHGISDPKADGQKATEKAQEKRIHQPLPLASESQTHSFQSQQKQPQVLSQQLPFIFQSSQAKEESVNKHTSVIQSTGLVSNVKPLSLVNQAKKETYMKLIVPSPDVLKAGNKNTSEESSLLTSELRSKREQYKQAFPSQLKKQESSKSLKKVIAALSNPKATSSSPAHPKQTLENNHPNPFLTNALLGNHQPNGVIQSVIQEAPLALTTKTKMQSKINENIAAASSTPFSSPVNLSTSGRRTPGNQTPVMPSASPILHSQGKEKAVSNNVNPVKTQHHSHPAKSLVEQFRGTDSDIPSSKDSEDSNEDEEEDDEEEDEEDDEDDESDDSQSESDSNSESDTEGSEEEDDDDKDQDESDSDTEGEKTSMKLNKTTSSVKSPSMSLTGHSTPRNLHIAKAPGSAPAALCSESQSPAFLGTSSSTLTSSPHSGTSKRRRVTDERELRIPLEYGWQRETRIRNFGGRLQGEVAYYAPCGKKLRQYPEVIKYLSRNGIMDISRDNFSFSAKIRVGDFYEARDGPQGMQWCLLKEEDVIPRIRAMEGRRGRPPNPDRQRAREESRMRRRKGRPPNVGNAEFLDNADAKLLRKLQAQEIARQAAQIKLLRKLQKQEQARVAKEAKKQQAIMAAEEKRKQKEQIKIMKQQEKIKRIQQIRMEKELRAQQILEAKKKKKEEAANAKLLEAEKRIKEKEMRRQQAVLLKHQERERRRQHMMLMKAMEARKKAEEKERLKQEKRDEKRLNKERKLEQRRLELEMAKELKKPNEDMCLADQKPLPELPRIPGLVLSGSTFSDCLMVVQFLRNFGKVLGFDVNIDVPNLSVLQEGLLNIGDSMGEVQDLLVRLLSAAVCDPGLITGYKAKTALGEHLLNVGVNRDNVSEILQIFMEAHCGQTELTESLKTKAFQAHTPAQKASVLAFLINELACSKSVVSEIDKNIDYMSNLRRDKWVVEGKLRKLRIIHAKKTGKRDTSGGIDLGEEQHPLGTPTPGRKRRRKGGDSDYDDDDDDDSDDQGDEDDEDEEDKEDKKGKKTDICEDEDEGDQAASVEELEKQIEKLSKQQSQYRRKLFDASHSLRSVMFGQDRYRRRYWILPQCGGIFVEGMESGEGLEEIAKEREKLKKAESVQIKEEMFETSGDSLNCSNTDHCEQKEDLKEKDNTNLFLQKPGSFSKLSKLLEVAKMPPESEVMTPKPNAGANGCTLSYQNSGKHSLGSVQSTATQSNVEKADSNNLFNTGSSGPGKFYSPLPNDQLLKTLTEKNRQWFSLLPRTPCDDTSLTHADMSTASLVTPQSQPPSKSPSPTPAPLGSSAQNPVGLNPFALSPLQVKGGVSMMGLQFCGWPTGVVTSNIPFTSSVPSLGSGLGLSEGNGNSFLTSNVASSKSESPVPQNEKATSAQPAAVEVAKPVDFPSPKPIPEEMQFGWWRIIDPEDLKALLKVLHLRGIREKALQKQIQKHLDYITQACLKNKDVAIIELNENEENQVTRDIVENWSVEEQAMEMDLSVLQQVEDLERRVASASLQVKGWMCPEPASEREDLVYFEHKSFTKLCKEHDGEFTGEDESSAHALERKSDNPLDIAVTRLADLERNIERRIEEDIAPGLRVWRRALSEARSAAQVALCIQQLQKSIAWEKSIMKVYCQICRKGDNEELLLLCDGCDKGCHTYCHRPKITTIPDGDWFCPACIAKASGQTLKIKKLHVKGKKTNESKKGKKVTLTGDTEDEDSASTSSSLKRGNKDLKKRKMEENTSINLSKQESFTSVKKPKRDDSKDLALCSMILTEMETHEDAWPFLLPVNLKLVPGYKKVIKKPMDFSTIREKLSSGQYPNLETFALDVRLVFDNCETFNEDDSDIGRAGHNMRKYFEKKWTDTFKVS
# Experiment: qHTS Assay for Inhibitors of BAZ2B; also: nearly all actives have a fitted effect of over 60% in size
# Settings: AlphaScreen BAZ2B-H3K14Ac peptide displacement; series mostly up to 114 µM; activity change, negative = inhibition: at the top concentration
# In short: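 AlphaScreen displacement of biotin-H3(5-23)K14Ac peptide (50 nM final) from BAZ2B (50 nM final) in PBS pH 7.4, 0.01% Tween-20; complex preformed 30 min RT, then compounds (top 110 uM) 30 min RT, beads 20 min dark.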
# % is scaled to controls: 0 for no effect and ±100 for the full control effect; potency is read from the fitted curve at half-maximal effect.
Compound,"activity change, negative = inhibition",Potency
Cc1cc(C)cc(NC(=O)CSc2nc3nccnc3c(=O)n2CCc2c[nH]c3ccccc23)c1,-12.2%,
CC(=O)c1cc(C#N)c(N2CCCCC2)nc1C,,56.2 µM (active)
Cc1ccc(C(=O)CSc2nc(-c3ccccc3)nc3c2CCCC3)c(C)c1,28.9%,
Cc1c(Cl)cccc1NC(=O)c1noc2c1CCCC2,30%,
CCOc1ccc(CCNC(=O)CN(c2ccc(C)cc2)S(=O)(=O)N(C)C)cc1OCC,1.55%,
COc1ccc(NC(=O)CSc2nc3ccccc3c(=O)n2C)cc1,12.4%,
O=C(NCc1ccccc1Cl)C1=Cc2cc(Br)ccc2OC1,39.3%,
CCn1c(SCC(=O)Nc2ccc3c(c2)OCCO3)nnc1-c1ccncc1,4.75%,
Fc1ccc(CN2CCc3nc(Nc4ccccc4)ncc3C2)cc1F,-24.7%,
COCC(C)NS(=O)(=O)c1ccc(N2CCCCS2(=O)=O)cc1 (stereo unspecified),-12.2%,
CN1CCN(CCCCOc2cccc3ccccc23)CC1,-14.2%,
O=C(NC1CC(=O)N(c2ccc(F)cc2)C1)C1CCCCC1 (stereo unspecified),0.429%,
Cc1ccc(Nc2nc(-c3ccc(O)cc3O)cs2)nc1,,50.1 µM (active)
Cc1ccc(NC(=O)CSc2nc3ccccc3c3nc(CCn4cncc4C)nn23)cc1F,-16.9%,
Cc1ccc(Nc2nc(-c3sc(NC(=O)c4ccccc4)nc3C)cs2)cc1,,50.1 µM (active)
COc1ccccc1CNC(=O)c1ccccc1NC(=O)c1nsc2ccccc12,-2.42%,
COc1ccc(/C=C2\SC(=O)N(CCC(=O)NCCCn3ccnc3)C2=O)cc1,-34.5%,
CCOC(=O)c1c(S(=O)(=O)N2CCCC(C(=O)NCc3ccc(F)cc3)C2)c(C)n(CC)c1C (stereo unspecified),-11.7%,
Cc1cc([N+](=O)[O-])ccc1NC1CCCC1,-0.979%,

Compound,"activity change, negative = inhibition",Potency
CCCCN1C(=O)/C(=C/C=C2/C=Cc3ccccc3N2CC)SC1=S,-28.8%,
Cc1ccc(CN(C(=O)c2ccccc2[N+](=O)[O-])c2ccccn2)cc1,-24.1%,
COc1ccccc1N(CC(=O)N/N=C(\C)c1ccccc1O)S(=O)(=O)c1ccc(C)cc1,,50.1 µM (active)
COc1ccc(OC)c(-c2csc(-c3c(N)c(C(=O)c4ccccc4)n4ccccc34)n2)c1,-0.518%,
O=[N+]([O-])c1ccc(N/N=C2/CCCCC2c2ccccn2)c([N+](=O)[O-])c1 (stereo unspecified),,31.6 µM (active)
O=C(Nc1nc(-c2ccco2)c(-c2ccco2)s1)c1ccco1,,44.7 µM (active)
COc1ccc(OCC(=O)Nc2cccc(C(=O)OCc3cc(=O)n4nc(C)sc4n3)c2)cc1,-5.85%,
Cc1cc(-c2ccc(C)c(S(=O)(=O)Nc3ccc(S(N)(=O)=O)cc3)c2)on1,-16.6%,
C/C(=C\C(=O)c1cccnc1)Nc1ccc(C)c(C)c1,,50.1 µM (active)
Cc1cccc2nc(-c3ccc(Cl)s3)c(Nc3ccc4c(c3)OCCO4)n12,,12.6 µM (active)
COc1ccc(OC)c(CNC(=O)c2c3c(nc4ccccc24)C(=O)N(C2CCCCC2)C3)c1,-9.86%,
O=C(c1ccc2ccccc2n1)N1CCN(c2ccccc2Cl)CC1,,50.1 µM (active)
COc1ccc(NC(=O)CN(C)C(=O)c2cc(-c3ccc(C)o3)nc3ccccc23)cc1,-4.4%,
COc1ccc(C2=NC(c3ccncc3)=Nc3ccc(Br)cc3N2)cc1,,28.2 µM (active)
Cn1cccc1/C=C1\SC(=O)N(CC(=O)Nc2ccc(F)cc2)C1=O,2.22%,
CC(C)(C)OC(=O)N1CCC(NC(=O)c2[nH]cnc2C(=O)N[C@@H](Cc2ccccc2)C(=O)OCc2ccccc2)CC1,-15.2%,
O=c1c2ccccc2c(-c2ccc(Br)cc2)nn1Cc1ccccc1,1.98%,
CCOC(=O)c1c(NC(=S)NC)sc2c1CCCC2,-3.22%,
O=C(Nc1ccc2nc(SCCOc3ccccc3)sc2c1)c1ccco1,-14.9%,

Compound,"activity change, negative = inhibition",Potency
CN(CC1CCCO1)S(=O)(=O)c1ccc(C(=O)Nc2ccc([N+](=O)[O-])cc2)cc1 (stereo unspecified),-21.8%,
CN(c1ccccc1)c1ccc(/C=c2\s/c(=C(/C#N)C(=O)C(C)(C)C)n(Cc3ccco3)c2=O)cc1,-37.8%,
COc1ccc(N2CC(NS(=O)(=O)c3ccc4ccccc4c3)CC2=O)cc1 (stereo unspecified),-3.73%,
Cc1ccc(C)c(Cn2c(C(=O)O)c(CNCc3cccs3)c3ccccc32)c1,-15.7%,
Clc1cccc(N=C2NN=C(c3ccc4c(c3)OCCO4)CS2)c1,-36.8%,
CCOC(=O)c1[nH]c(C)c(CCC(=O)N2CCN(c3ccccc3)CC2)c1C,-11.8%,
FC(F)(F)c1cc(Nc2nc3ccccc3c3nncn23)ccc1Cl,-0.167%,
COc1ccc(-c2csc(NC(=O)COC(=O)Cc3ccc(Cl)cc3Cl)n2)cc1,-0.543%,
CC1CCCCC1NC(=O)CSc1nnc(-c2ccncc2)n1CCCN(C)C (stereo unspecified),,44.7 µM (active)
CCS(=O)(=O)N1CCc2cc(C(=O)NCc3ccc(C)cc3)ccc21,-4.46%,
COc1ccc(C2=NC3(CCCCC3)N(CC(=O)Nc3ccc(C(C)C)cc3)C2=O)cc1,-0.108%,
COCCCNC(=O)c1ccc(NC(=O)c2nsc3ccccc23)cc1,-0.501%,
CCOC(=O)c1ccc(NC(=O)C2CCN(S(=O)(=O)c3ccc4c(c3)CCCC(=O)N4)CC2)cc1,4.44% [at 57.1 µM],
Cc1cc(-c2csc(N)n2)c(C)n1-c1ccccc1,,44.7 µM (active)
Cc1cc(C)cc(N)c1,0.691%,
O=C(c1ccccc1F)N1CCC(c2nc3c(nnn3Cc3cccc(F)c3)c(=O)[nH]2)CC1,-3.32%,
CC1=Nc2cc(C(=O)NCc3ccc(C)cc3)ccc2Sc2ccc(Cl)cc21,-12.7%,
COc1ccc2c(c1)Cc1sc(NC(=O)c3ccccc3Br)nc1-2,-32.6%,
